# Sfp inh = blocks B. subtilis Sfp PPTase activity; Q9F4F7; Biochemical Sfp PPTase activity, qHTS; Potency, µM, actives largely listed as inhibitors; actives 3.5% (n = 310,000); AID 1490;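 note: the enzyme is Sfp with the accession as filed and its product quenches rhodamine fluorescence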
#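 Sfp 15 nM + cpd, 15 min RT; start w/ rhodamine-CoA 5 uM, BHQ-2-YbbR 12.5 uM (final); 50 mM Hepes pH 7.6, 10 mM MgCl2, 0.01% NP-40, 0.01% BSA; read 525/598 nm at 0 and 30 min.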
# ClpP mod = qHTS Assay for Activators of ClpP; actives 1.9% (n = 340,000); Potency, µM (titrated, usually from 57.5 µM); purified B. subtilis ClpP, FRET peptide cleavage, 20 min; active = well fitted falling curve with a large enough effect; inconclusive = small, poorly fitted or top-dose-only effect; inactive = no such curve, though single readings can be large or run the other way; note: the source files actives as falling curves though it sought activators and does not explain the sign; nearly all actives have a fitted effect of over 65% in size
# Target sequence (P80244 whole entry, looked up): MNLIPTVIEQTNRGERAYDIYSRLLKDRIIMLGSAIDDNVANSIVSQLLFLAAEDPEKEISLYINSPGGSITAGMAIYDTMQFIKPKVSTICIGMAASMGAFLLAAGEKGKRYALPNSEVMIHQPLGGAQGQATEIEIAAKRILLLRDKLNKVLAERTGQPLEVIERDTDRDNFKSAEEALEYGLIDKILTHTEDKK
#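 Buffer: 100 mM Tris/HCl pH8, 100 mM KCl, 0.05% low protease BSA, 2.5% glycerol, 0.01% Tween-20. ClpP 10 microg/mL final; 20 min RT; delta FRET normalized to ADEP and DMSO controls.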
# PINK1 expr mod = changes PINK1 expression; AID 624263; actives 0.2% (n = 410,000); PINK1 immunofluorescence, high-content cytometry, 24 h; Potency, µM (series often up to 76.6 µM), actives largely listed as activators; active = well fitted activation curve with a large enough effect; inconclusive = small, poorly fitted or top-dose-only effect; cell line not stated here; note: nearly all actives have a fitted effect of over 65% in size
#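 Stable cell line treated 24 h with compounds at 5 concentrations (CCCP controls), then fixed and immunostained for PINK1 plus nuclear and cell stains; PINK1 immunofluorescence quantified by laser-scanning microplate cytometry.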
# Gal4-VP16 FLuc = inhibits Gal4-VP16 luciferase reporter, ROR gamma counter-screen; Drosophila S2 Gal4-VP16 UAS-luciferase, luminescence, 20 h; Potency, µM (top dose mostly 53.6 µM), usual class: inhibitors; actives 3.5% (n = 310,000);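 note: Gal4-VP16 expression switched on by copper sulfate through the metallothionein promoter; nearly all actives have a fitted effect of over 50% in size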
# RORg inh = ROR gamma (mouse) transcription inhibition. P51450. Drosophila S2 Gal4-RORgamma UAS-luciferase reporter, 20 h. Potency, µM (series often up to 53.6 µM), hits mostly inhibitors. actives 5.4% (n = 310,000); note: nearly all actives have a fitted effect of over 60% in size
#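 Luminescence from a UAS-regulated Photinus luciferase reporter in stably transfected Drosophila Schneider cells is measured; decreased signal marks ROR gamma inhibition. Fusion expression is induced by 700 uM copper sulfate for 20 hr.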
# Epigenetic derep = regulators of epigenetic silencing causing reporter derepression in mouse cells; murine LDR cells, GFP reporter derepression, 30 h; Potency, µM (titrated, usually from 53.9 µM), actives largely listed as activators; actives 0.2% (n = 280,000); note: nearly all actives have a fitted effect of over 60% in size
#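 Murine LDR cells carrying a silenced, genomically integrated CMV-driven GFP reporter were exposed to compound for 30 hours at 37 C. After PBS washes, GFP-positive cells (20–120 um objects) were counted by laser-scanning microplate cytometry.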
# Sfp inh conf = confirmation of Bacillus subtilis Sfp PPTase inhibitors. shares compounds with Sfp inh. Sfp PPTase enzymatic assay, qHTS titration. Potency, µM (highest dose often 114 µM), most hits filed as inhibitors. actives 79% (n = 380). AID 2701
# Target sequence (Q9F4F7 whole entry, looked up): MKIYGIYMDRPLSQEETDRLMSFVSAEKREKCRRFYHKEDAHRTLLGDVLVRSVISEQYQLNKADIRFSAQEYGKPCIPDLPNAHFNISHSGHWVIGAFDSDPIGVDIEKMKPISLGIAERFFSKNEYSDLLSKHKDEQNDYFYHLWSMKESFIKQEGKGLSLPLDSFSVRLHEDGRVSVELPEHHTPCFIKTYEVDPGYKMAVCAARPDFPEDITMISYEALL
# Sfp gel assay = Inhibits Bacillus subtilis Sfp phosphopantetheinyl transferase; shares compounds with Sfp inh; purified Sfp, gel-based phosphopantetheinylation read-out; Potency, µM, most hits filed as inhibitors; actives 20% (n = 210);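 active = potency below 100 µM; inconclusive = dose-dependent response but potency above 100 µM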;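 note: potency is an IC50 for inhibitors of Sfp transfer activity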
# ClpP inh valid = Bacillus subtilis ClpP inhibition, validated hit; shares compounds with ClpP mod; purified B. subtilis ClpP, FRET-FV substrate cleavage, 20 min; Potency, µM (highest dose often 57.5 µM), usual class: inhibitors; actives 40% (n = 470); note: nearly all actives have a fitted effect of over 70% in size
# Numbers stand for hits; 0 = inactive; ? = inconclusive; - = no result given; ! = a repeat was not active; [ ] = dose if it differs, or a comment. Shown are actives, neighbours in structure and some others; about 8.1% of the full set was active somewhere. Unless noted, calls come from the whole dose curve; as a rule, active = well fitted curve in the direction sought with a large enough effect; inconclusive = small, poorly fitted or top-dose-only effect, or another doubt; inactive = no such curve, though single readings can be large; an effect the other way counts as inactive or inconclusive.
SMILES,Sfp inh,ClpP mod,PINK1 expr mod,Gal4-VP16 FLuc,RORg inh,Epigenetic derep,ClpP inh valid,others
CCCCCn1c(N)c(C(=O)NCCN2CCOCC2)c2nc3ccccc3nc21,0,8.9µM,0,0,0,0,24µM,
Nc1c(C(=O)NCc2ccco2)c2nc3ccccc3nc2n1CCN1CCOCC1,?,10µM,0,0,0,0,22µM,
CC[C@@H]1/C=C/C=C/C[C@H](C)[C@@H](O)[C@](C)(O)C(=O)[C@H](C)[C@@H](O)[C@H](C)C(=O)[C@H](C)[C@@H](O)[C@H](C)/C=C/C(=O)O[C@H]2[C@@H](C)[C@@H](CC1)O[C@@]1(CC[C@@H](C)[C@@H](C[C@H](C)O)O1)[C@@H]2C,0.0006µM,-,-,-,-,0,-,Sfp inh conf=0;Sfp gel assay=0
c1ccc2sc(C3(NCC4CC4)CCCCC3)cc2c1,0,-,-,-,-,0,-,
CCC(C)C1N=C(c2ccccc2)c2cc(Cl)ccc2N(CC(=O)NCc2ccco2)C1=O (stereo unspecified),0,0,0,0,0,0,-,
Cc1ccc2c(c1)cc(C(=O)Nc1ccccc1C)n2C,-,0,0,-,-,0,?,
O=C(c1ccc2c(=O)n(Cc3ccc4c(c3)OCO4)c(=S)[nH]c2c1)N1CCC2(CC1)OCCO2,0,0,0,?,13µM,0,-,
CC1CC(=O)O1 (stereo unspecified),-,-,-,0,0,-,-,
Cc1cc(NC(=O)CSc2nc3c([nH]c4ccccc43)c(=O)n2-c2ccc(Cl)cc2)no1,-,0,0,-,-,0,0,
CC(=O)c1c(C)n(Cc2ccccc2)c2ccc(O)cc12,0,0,0,0,0,0,-,
CCC(=O)OC1CCC2C3CCc4cc(O)ccc4C3CC[C@]12C (stereo partly specified),0,-,-,?,?,0,-,
Nc1c(C(=O)OC2CCCCC2)c2nc3ccccc3nc2n1CC1CCCO1 (stereo unspecified),0,0,0,0,11µM,0,?,
CCOP(=O)(OCC)O/C(=C/Cl)c1ccc(Cl)cc1Cl,0,-,-,0,0,-,-,
C=C1C2C[C@]3(C4CC5[C@@]6(C)CC[C@H](O)[C@@]5(C3CC2=O)C4[N+]([O-])(CC)C6)[C@@H]1O (stereo partly specified),0,-,-,0,0,0,-,
c1ccc(C2(c3ccccc3)CC2C2=NCCN2)cc1 (stereo unspecified),0,-,-,0,0,-,-,
C[C@@H]1O[C@@H](OC2CC(O)C3(CO)C4C(CCC3(O)C2)C2(O)CCC(C3=CC(=O)OC3)C2(C)C[C@H]4O)[C@H](O)[C@H](O)[C@H]1O (stereo partly specified),0,-,-,0,0,0,-,
CCC[CH2][Sn]([Cl])([Cl])[Cl],-,-,-,0,0,-,-,
Cc1nc(-c2nc(-c3c(C(=O)NNC(=O)c4ccc(Cl)cc4)noc3C)cs2)cs1,0,0,0,?,10µM,0,-,
C[C@@H]1CO1,0,-,-,0,0,-,-,
Cc1c(OCC(F)(F)F)ccnc1CS(=O)c1nc2ccccc2[nH]1 (stereo unspecified),13µM!,0,0,?,11µM!,0,-,Sfp inh conf=30µM;Sfp gel assay=0
